HTT aggregate: reduces HttQ103-GFP aggregates in PC12 cells. AID 1688. hit rate 1.1% among 220,000. Potency, µM (titrated, usually from 46.1 µM), without a hit: at the top dose activity change, negative = inhibition, most hits filed as inhibitors. PC12 HttQ103-GFP aggregates, Acumen cytometry, 40 h; further: on the % scale 0 is the no-effect control and ±100 the full control effect; nearly all actives have a fitted effect of over 60% in size
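Steps: seed 1500 PC12 HTTQ103-GFP cells/well; add tebufenozide, 100 nM final; add compound titration; add ATPLite reagent; quantify GFP aggregates by laser scanning cytometry.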
HTT ATP protect: protects HTT-Q103 PC12 cells, measured by ATP; PC12 HTT-Q103 induced, cytoprotection, ATP luminescence, 40 h; Potency, µM (highest dose often 56.4 µM), without a hit: cytoprotection (ATP increase), actives largely listed as activators; hit rate 0.14% among 230,000; further: % of control where 0% means no effect; nearly all actives have a fitted effect of over 45% in size
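ATP quantification (ATPlite) reports survival of PC12 cells in which tebufenozide, 100 nM final, switches on Htt exon 1 with 103 glutamines linked to GFP; compounds are titrated.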
ERK EGF block: inhibitors of EGF-stimulated ERK signaling pathway | HEK293-V1b, EGF-stimulated phospho-ERK AlphaScreen | Potency, µM (titrated, usually from 11.5 µM), inactives show at the top dose activity change, negative = inhibition, most hits filed as inhibitors | hit rate 0.41% among 130,000 | AID 1454;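 further: plate controls were stimulated vehicle wells for no effect and unstimulated vehicle basal for full effect; nearly all actives have a fitted effect of over 55% in size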
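Concentration-response of compounds against EGF-driven ERK phosphorylation in V1b-expressing HEK293 cells; 30 min preincubation, 5 min EGF, AlphaScreen detection; Normalized to DMSO basal and 25 nM EGF.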
IMPase Li cell: cell-permeable IMPase inhibitors with lithium potentiation; CHO-M1 cells, IP1 TR-FRET (IP-One), carbachol + lithium; Potency, µM (series often up to 59.4 µM), without a hit: top-dose activity, negative = IMPase inhibition, actives largely listed as inhibitors; hit rate 0.35% among 210,000; AID 1457;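 further: IP1 builds up when IMPase is blocked and the TR-FRET signal falls; plate controls were basal vehicle for no effect and high inhibitor control for full effect; nearly all actives have a fitted effect of over 50% in size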
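Concentration–response in CHO-M1 cells, lithium-potentiated; 30 min at 37C. IP1 detected by competitive TR-FRET after 10 min lysis at RT. Hill-fitted AC50.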
NPSR antagonist: neuropeptide S receptor (human) antagonism, cAMP. Q6W5P4. CHO-NPSR cells, cAMP TR-FRET, antagonist mode. Potency, µM (top dose mostly 38.3 µM), for inactives: top-dose activity change, negative = inhibition, usual class: inhibitors. hit rate 1% among 220,000; further: on the % scale 0 is the no-effect control and ±100 the full control effect; nearly all actives have a fitted effect of over 50% in size
Target sequence (Q6W5P4 whole entry, looked up): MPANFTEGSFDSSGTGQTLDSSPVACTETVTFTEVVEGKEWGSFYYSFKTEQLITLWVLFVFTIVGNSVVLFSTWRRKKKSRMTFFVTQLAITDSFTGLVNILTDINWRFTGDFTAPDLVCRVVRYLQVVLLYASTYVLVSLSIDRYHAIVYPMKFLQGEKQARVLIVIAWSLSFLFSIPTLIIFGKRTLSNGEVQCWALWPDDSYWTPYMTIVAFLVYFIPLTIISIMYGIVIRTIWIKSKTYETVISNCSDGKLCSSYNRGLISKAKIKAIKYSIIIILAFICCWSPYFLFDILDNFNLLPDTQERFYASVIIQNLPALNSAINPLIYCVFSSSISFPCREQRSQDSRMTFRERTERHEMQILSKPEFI
Active calls of the source: *; ? = inconclusive; / = no result shown; [ ] = remark or other dose. Shown are actives, neighbours in structure and some others; about 1.9% of the full set was active somewhere. The call rests on the fitted dose curve; in most records, active means well fitted curve in the direction sought with a large enough effect; inconclusive means small, poorly fitted or top-dose-only effect, or another doubt; inactive means no such curve, though single readings can be large; an effect the other way counts as inactive or inconclusive. Potency means the concentration at half of the fitted maximal effect.

SMILES | HTT aggregate | HTT ATP protect | ERK EGF block | IMPase Li cell | NPSR antagonist
COC(=O)CCC[N+](C)(C)C | -1% | -19% | / | / | /
COc1ccccc1CC(=O)Nc1ccc2c(c1)CCC2 | 1% | 10%[10 µM] | -4% | 0% | -6%[46.1 µM]
Cc1ccc(CSc2nc3ccncc3n2CC(=O)Nc2cc(C)cc(C)c2)cc1 | -22% | / | -1% | -17% | 3.2µM*
CCOc1ccc(-n2c(-c3ccc(Br)cc3)c[n+]3c2CCCCC3)cc1 | ? | -93% | 1% | 19% | 1%
CCOc1ccc(NC(=S)Nc2ccc3nsnc3c2)cc1 | 3.5µM* | / | 7% | -5% | 10µM*
CSCCC(Nc1ncnc2ccc(Br)cc12)C(=O)O (centres undefined) | -8% | -15%[10 µM] | / | 10µM* | ?
CC(C)C(=O)N1CCN(c2ccc(NC(=O)c3ccc([N+](=O)[O-])o3)cc2Cl)CC1 | 18% | -5% | 7% | -1% | 3.2µM*
CC1(C)Oc2cc3c(cc2O1)OC(C)(C)O3 | / | -3%[10 µM] | / | / | /
N#Cc1sc2nc(-c3cccs3)cc(-c3ccc(Cl)cc3)c2c1N | -3% | -5% | / | 10µM* | -5%[46.1 µM]
C[C@@H]1Cc2ccccc2N1NC(=O)c1ccc(Cl)c(S(N)=O)c1 (some centres undefined) | ? | -42%[17.1 µM] | -4%[25.7 µM] | 5% | /
C=CCOC(=O)C(C(C)=O)C(NC(=O)OC)c1ccc(Cl)cc1 (centres undefined) | / | -12%[10 µM] | / | / | /
CN(Cc1ccco1)c1ncncc1-c1ccccc1Cl | / | -25% | / | 32% | /
CC(=O)O[C@H](C(=O)O[C@@H]1C[C@@H](CCC[C@H]2O[C@H](C(=O)OC(C)C)CC[C@@H]2C)O[C@@H](CC#N)C1)c1ccccc1 | / | ? | 6% | 1% | /
COc1ccc(-n2c(SCC(=O)Nc3cc(C)on3)nc3c([nH]c4ccccc43)c2=O)cc1 | -1%[9.22 µM] | -11%[10 µM] | 11%[57.5 µM] | 5µM* | ?
CN(C)CCCNC(=O)c1ccc(-c2nc(-c3ccc(Cl)cc3)cs2)cc1 | ? | -111% | / | 13%[38.3 µM] | 10µM*
CCCCN(CC)S(=O)(=O)c1ccc(C(=O)N(CCCN(C)C)c2nc3cc(C)cc(C)c3s2)cc1 | ? | / | 1% | 15% | 10µM*
Cc1ccc([N+](=O)[O-])c(C)c1 | / | 2% | / | 5% | /
COc1cccc(-c2nnc(NC(=O)c3ccc(S(=O)(=O)N4CC(C)OC(C)C4)cc3)o2)c1 (centres undefined) | 4µM* | -33%[10 µM] | / | 5%[38.3 µM] | -15%[46.1 µM]
Cn1c(=O)cc2c3c(c(N4CCCCC4)ccc31)C(=O)c1ccccc1-2 | 6%[9.22 µM] | -12%[10 µM] | 22µM* | / | -12%
c1csc(CNc2nc(-c3ccoc3)nc3ccccc23)c1 | / | -7% | / | 3% | /
Cc1cccc(-c2cccc(-c3cc(=O)oc4cc5c(cc34)OCO5)c2)c1 | / | -94% | / | 0% | /
COc1cc2c(C#N)c(N3CCN(c4ccccc4OC)CC3)nc(N)c2c(N)n1 | 11µM* | 13%[10 µM] | / | 21%[38.3 µM] | 0%[46.1 µM]
OCCN1CCN(C(c2cccs2)c2ccc3cccnc3c2O)CC1 (centres undefined) | 32% | -18%[0.074 µM] | / | -3%[38.3 µM] | 10µM*
O=C(O)Cn1c(=O)oc2cc(S(=O)(=O)NC3CCCCC3)ccc21 | / | -10% | / | / | /
CCOC(=O)CS(=O)(=O)c1nc(-c2ccccc2)cc(C(F)(F)F)n1 | -24%[9.22 µM] | ? | / | 11%[38.3 µM] | 10µM*
SMILES | HTT aggregate | HTT ATP protect | ERK EGF block | IMPase Li cell | NPSR antagonist
O=C(/C=C(\O)c1ccccc1)c1ccccc1O | / | -23% | -3% | 5% | /
CN(C)c1ncc2nc(CCc3ccccc3)c(=O)n(-c3ccccc3)c2n1 | / | -19% | -8% | 6% | /
COC(=O)C1C(O)CC[C@@H]2CN3CCc4c([nH]c5ccccc45)C3C[C@@H]12 (some centres undefined) | / | -21% | 24% | -4% | /
CCCCc1nc2c(c3c1C[C@H](C)OC3)CN(S(=O)(=O)c1ccc(Cl)c3nonc13)CC2 | / | -22%[10 µM] | / | 5% | /
O=C1NC(=O)C2C3C=CC(C3)C12 (centres undefined) | 8% | 8% | / | / | /
CC[n+]1c(/C=C/c2c[nH]c3ccccc23)ccc2cc(C)ccc21 | 8.9µM* | -137% | ? | 49% | 13µM*
CCN1C(=O)[C@@H]2[C@H]3C(=CC[C@H]2C1=O)C(=O)[C@H]1OC1[C@H]3O (some centres undefined) | / | 2.8µM* | / | / | /

Compound activity as filed in PubChem BioAssay.
